# Source: PubChem BioAssay
# Calls of active or inactive are those of the source.
# Columns and labels:
# [1] = target: Albumin (Bos taurus) (UniProt P02769); test: bovine serum albumin binders on microarray, profiling panel, artefact control for SMM control protein annotation, biochemical, small-molecule microarray, Alexa647 label, 635/667 nm fluorescence (AID 1118); conditions: BSA-A647 binding, fluorescence 635 nm, higher = more signal;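 also: score merges 667 nm emission intensity and signal-to-noise per printed compound spot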
# [2] = small-molecule microarray binders of probe aXIP, primary screen, biochemical, NeuroSMM set, 635/667 nm fluorescence (AID 1119); conditions: higher = more signal, called active from +8 up or from −8 down;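 also: probe is the protein aXip251-270 applied at 1 µg/mL to compound-printed slides; binding of probe to printed compounds measured as 667 nm fluorescence plus signal to noise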
# [3] = small-molecule binders of probe aNOTCH3, primary screen, biochemical, small-molecule microarray, 635/667 nm fluorescence (AID 1120); conditions: higher = more signal;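 also: probe is a biotin-tagged antibody raised against NOTCH3 rather than NOTCH3 protein; score merges spot fluorescence near 667 nm with spot signal to noise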
# [4] = small-molecule binders of probe aNOTCH2, primary screen, biochemical, small-molecule microarray, 635/667 nm fluorescence (AID 1121); conditions: higher = more signal;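 also: score merges feature fluorescence read at 667 nm with its signal to noise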
# [5] = target: Carbonic anhydrase 2 (Homo sapiens) (UniProt P00918); test: CAII small-molecule binders, profiling panel, biochemical, small-molecule microarray, Alexa647-labelled CAII (AID 1122); conditions: CAII-A647 binding fluorescence, higher = more signal
# [6] = COS7 lysate on small-molecule microarray, probe aHis, 635 nm (AID 1123); conditions: COS7 cell lysate, fluorescence, higher = more signal;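 also: z-score combines 667nm fluorescence intensity with signal-to-noise per printed compound spot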
# [7] = compound binding in COS7 lysate, probe aLAP1, primary screen, cell lysate, small-molecule microarray (AID 1124); conditions: probe aLAP1, fluorescence, higher = more signal;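 also: lysate comes from COS7 cells expressing LAP1 and is applied at 0.3 µg/mL; score merges spot fluorescence near 667 nm with signal-to-noise over triplicate slides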
# [8] = system: Sam68 (KHDRBS1); test: Sam68 small-molecule binders, primary screen, biochemical, small-molecule microarray, 635 nm fluorescence (AID 1125); conditions: small-molecule microarray binding, higher = more signal;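 also: score merges 667 nm channel intensity with signal to noise over triplicate slides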
# [9] = system: Chordin-like protein 2 (CHRDL2); test: CHRDL2 small-molecule binders, primary screen, biochemical, small-molecule microarray, 635 nm fluorescence (AID 1126); conditions: small-molecule microarray binding, fluorescence 635 nm; higher = more signal;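 also: printed compound slides probed with Chrdl2 protein at 4 µg/mL for 1 h at 4 C; score merges 667 nm emission intensity with signal to noise over three replicate slides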
# [10] = target: Concanavalin-A (Canavalia ensiformis) (UniProt P02866); test: ConA small-molecule binders, primary screen, artefact control for SMM control protein annotation, biochemical, small-molecule microarray, Alexa647 label, 635 nm (AID 1127); conditions: ConA-A647 binding fluorescence, higher = more signal;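 also: z combines 667 nm emission intensity with signal-to-noise across three replicate slides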
# Sequence of Concanavalin-A (Canavalia ensiformis) (P02866 whole entry, looked up): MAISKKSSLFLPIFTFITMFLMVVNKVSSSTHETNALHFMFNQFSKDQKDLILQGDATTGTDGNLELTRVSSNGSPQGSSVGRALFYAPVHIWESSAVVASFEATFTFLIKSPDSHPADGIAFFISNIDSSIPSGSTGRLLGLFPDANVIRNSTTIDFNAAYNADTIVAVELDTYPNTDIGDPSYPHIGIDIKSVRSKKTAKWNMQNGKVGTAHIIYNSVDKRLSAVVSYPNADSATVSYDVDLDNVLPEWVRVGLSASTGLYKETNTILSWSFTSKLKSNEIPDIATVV
# Sequence of Albumin (Bos taurus) (P02769 whole entry, looked up): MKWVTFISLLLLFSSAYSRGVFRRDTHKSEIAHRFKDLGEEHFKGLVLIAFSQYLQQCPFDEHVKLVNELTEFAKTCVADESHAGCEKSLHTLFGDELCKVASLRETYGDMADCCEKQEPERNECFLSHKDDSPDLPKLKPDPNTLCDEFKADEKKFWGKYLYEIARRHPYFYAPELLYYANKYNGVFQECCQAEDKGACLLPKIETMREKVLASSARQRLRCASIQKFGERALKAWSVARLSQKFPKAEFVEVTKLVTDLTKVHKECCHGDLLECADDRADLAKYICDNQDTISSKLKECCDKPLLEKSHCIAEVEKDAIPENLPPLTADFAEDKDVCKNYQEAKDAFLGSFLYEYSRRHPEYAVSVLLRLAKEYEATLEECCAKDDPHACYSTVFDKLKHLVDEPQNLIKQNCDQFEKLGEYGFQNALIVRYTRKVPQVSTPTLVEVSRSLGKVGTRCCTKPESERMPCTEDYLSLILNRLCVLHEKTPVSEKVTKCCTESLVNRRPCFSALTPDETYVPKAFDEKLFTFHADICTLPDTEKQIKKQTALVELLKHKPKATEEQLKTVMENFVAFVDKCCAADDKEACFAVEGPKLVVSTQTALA
structure (smiles),measurement,setting,value
COc1ccc(NC(=O)O[C@H]2[C@@H]3OC(=O)[C@H](Cc4cccc(Br)c4)C/C=C/C[C@@H](Cc4cccc(Br)c4)C(=O)O[C@H]3[C@@H](OC)O[C@@H]2CO)cc1,composite z-score,[1],0.259
same,composite Z-score,[2],0.878 (inactive)
same,composite z-score,[3],0.111
same,composite z-score,[4],0.683
same,composite z-score,[5],0.507
same,composite z-score,[6],0.84
same,composite z-score,[7],0.782
same,composite z-score,[8],0.355
same,composite z-score,[9],0.145
same,composite z-score,[10],0.173
COC(=O)[C@@]1(Cc2ccccc2)[C@H]2c3cc(C(=O)N(C)C)n(CCn4cc([N+](=O)[O-])nc4C)c3C[C@H]2CN1C(=O)c1ccccc1,composite z-score,[1],0.89
same,composite Z-score,[2],0.0327 (inactive)
same,composite z-score,[3],0.16
same,composite z-score,[4],-0.0254
same,composite z-score,[5],0.888
same,composite z-score,[6],2.56
same,composite z-score,[7],0.697
same,composite z-score,[8],1.1
same,composite z-score,[9],-0.113
same,composite z-score,[10],0.526
C[C@]1(C(=O)NCC(F)(F)F)c2ccccc2C(=O)N(Cc2ccccc2)[C@H]1c1ccc(CO)cc1,composite z-score,[1],-1.14
same,composite Z-score,[2],-0.222 (inactive)
same,composite z-score,[3],-0.221
same,composite z-score,[4],-0.123
same,composite z-score,[5],0.448
same,composite z-score,[6],-0.145
same,composite z-score,[7],0.498
same,composite z-score,[8],-1.22
same,composite z-score,[9],-1.7
same,composite z-score,[10],0.0038
CCOC(=O)C[C@H]1[C@H](OC(=O)c2ccc(C(=O)c3ccccc3)cc2)[C@@H](NC(=O)CC(C)C)c2cc(OCCCO)ccc2N1C(=O)Cc1ccc(OC)cc1,composite z-score,[1],0.793
same,composite Z-score,[2],-0.0147 (inactive)
same,composite z-score,[3],-0.0377
same,composite z-score,[4],0.075
same,composite z-score,[5],0.139
same,composite z-score,[6],1.26
same,composite z-score,[7],0.563
same,composite z-score,[8],0.698
same,composite z-score,[9],-0.612
same,composite z-score,[10],0.142
CCOC(=O)C[C@H]1[C@H](OC(=O)c2ccccc2-c2ccccc2)[C@@H](NC(=O)c2ccccc2)c2cc(OCCCO)ccc2N1C(=O)c1ccccc1,composite z-score,[1],0.505
same,composite Z-score,[2],-0.383 (inactive)
same,composite z-score,[3],-0.0647
same,composite z-score,[4],-0.019
same,composite z-score,[5],0.666
same,composite z-score,[6],0.677
same,composite z-score,[7],0.513
same,composite z-score,[8],0.42
same,composite z-score,[9],0.116
same,composite z-score,[10],0.178
C=C(C(=O)CC[C@@H](OC(=O)c1ccccc1-c1ccccc1C(=O)O)c1ccccc1OCCO)C(C)C,composite z-score,[1],0.287
same,composite Z-score,[2],-0.28 (inactive)
same,composite z-score,[3],-0.0111
same,composite z-score,[4],-0.108
same,composite z-score,[5],0.734
same,composite z-score,[6],0.418
same,composite z-score,[7],0.175
same,composite z-score,[8],1.21
same,composite z-score,[9],0.935
same,composite z-score,[10],0.866
COCCOC(=O)N1C(=O)[C@@]2(c3cc(C#CC4=CCCCC4)ccc31)[C@H](c1ccc(O)cc1)N1[C@H](c3ccccc3)[C@H](c3ccccc3)OC(=O)[C@H]1[C@@H]2C(=O)NC[C@H](O)c1ccccc1,composite z-score,[1],0.613
same,composite Z-score,[2],0.225 (inactive)
same,composite z-score,[3],0.158
same,composite z-score,[4],-0.148
same,composite z-score,[5],0.27
same,composite z-score,[6],1.68
same,composite z-score,[7],1.02
same,composite z-score,[8],1.3
same,composite z-score,[9],0.642
same,composite z-score,[10],0.935
CC(C)C(=C=CC[C@@H](O)c1cccc(OCCO)c1)C[C@@H](O)COCc1ccccc1,composite z-score,[1],0.15
same,composite Z-score,[2],-1.39 (inactive)
same,composite z-score,[3],-0.0708
same,composite z-score,[4],-0.0865
same,composite z-score,[5],0.763
same,composite z-score,[6],0.75
same,composite z-score,[7],0.102
same,composite z-score,[8],-0.0876
same,composite z-score,[9],-0.456
same,composite z-score,[10],0.346
NC(=O)NCC#Cc1ccc2c(c1)[C@]1(C(=O)N2)[C@H](C(=O)N2CCN(c3ncccn3)CC2)[C@H]2C(=O)O[C@H](c3ccccc3)[C@H](c3ccccc3)N2[C@@H]1c1ccc(OCCO)cc1,composite z-score,[1],0.003
same,composite Z-score,[2],0.17 (inactive)
same,composite z-score,[3],0.127
same,composite z-score,[4],-0.084
same,composite z-score,[5],0.236
same,composite z-score,[6],0.944
same,composite z-score,[7],0.241
same,composite z-score,[8],0.982
same,composite z-score,[9],0.106
same,composite z-score,[10],0.972
